The text below walks through data of PubChem BioAssay.

A short description of test [1]: compounds binding Alexa647 anti-His antibody – biochemical, small-molecule microarray, 635 nm fluorescence, artefact control for SMM control protein annotation, primary screen (AID 1128).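 Note: score merges feature fluorescence with signal-to-noise for each printed compound spot.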 The following applies: higher = more signal.
Test [2] concerns Human papillomavirus type 1a E7 protein (residues 1-88). Nature of the test: HPV1a E7 small-molecule binders, primary screen, biochemical, small-molecule microarray, residues 1-88, 635 nm (AID 1129). The following applies: small-molecule microarray binding, fluorescence 635 nm; higher = more signal.
For test [3], the target named is Focal adhesion kinase 1 (Homo sapiens) (UniProt Q05397). Nature of the test: PTK2 protein binding on printed compound slides – biochemical, small-molecule microarray, 635/667 nm fluorescence, BSA, DTT, primary screen (AID 1130).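 Note: composite of spot emission at 667 nm and signal to noise over triplicate slides.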 The following applies: 635 nm fluorescence, higher = more signal.
Focal adhesion kinase 1 (Homo sapiens), sequence (Q05397 whole entry, looked up): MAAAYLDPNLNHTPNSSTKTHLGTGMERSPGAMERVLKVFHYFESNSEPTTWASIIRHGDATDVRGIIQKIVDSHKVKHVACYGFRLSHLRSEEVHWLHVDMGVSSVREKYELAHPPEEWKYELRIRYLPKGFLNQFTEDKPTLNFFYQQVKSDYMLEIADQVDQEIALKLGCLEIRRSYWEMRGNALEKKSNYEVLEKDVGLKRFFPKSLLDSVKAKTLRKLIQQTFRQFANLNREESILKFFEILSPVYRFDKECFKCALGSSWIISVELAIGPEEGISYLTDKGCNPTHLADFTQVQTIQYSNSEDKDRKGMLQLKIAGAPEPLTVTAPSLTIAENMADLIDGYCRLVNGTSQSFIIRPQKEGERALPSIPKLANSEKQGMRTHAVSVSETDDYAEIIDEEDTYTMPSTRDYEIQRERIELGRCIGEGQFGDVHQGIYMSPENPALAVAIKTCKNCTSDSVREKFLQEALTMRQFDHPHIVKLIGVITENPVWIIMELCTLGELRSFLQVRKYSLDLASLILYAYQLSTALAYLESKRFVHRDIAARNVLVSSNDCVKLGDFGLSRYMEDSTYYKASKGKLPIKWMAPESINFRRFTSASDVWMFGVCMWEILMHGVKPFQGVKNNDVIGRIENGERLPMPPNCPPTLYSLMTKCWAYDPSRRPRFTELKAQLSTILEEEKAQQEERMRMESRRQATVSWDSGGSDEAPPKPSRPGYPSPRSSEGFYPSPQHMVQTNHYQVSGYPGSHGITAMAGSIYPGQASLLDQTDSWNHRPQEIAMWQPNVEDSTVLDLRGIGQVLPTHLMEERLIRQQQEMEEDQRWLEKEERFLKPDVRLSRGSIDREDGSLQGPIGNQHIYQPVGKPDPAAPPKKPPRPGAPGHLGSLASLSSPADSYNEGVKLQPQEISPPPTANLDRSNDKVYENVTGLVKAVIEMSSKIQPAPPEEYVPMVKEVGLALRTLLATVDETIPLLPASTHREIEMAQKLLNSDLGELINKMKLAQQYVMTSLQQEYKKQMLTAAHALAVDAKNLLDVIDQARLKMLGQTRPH
For test [4], the system named is Fibrinogen (Alexa647-labelled). Nature of the test: Alexa647-fibrinogen binding to printed small molecules – biochemical, small-molecule microarray, 635/667 nm fluorescence, artefact control for SMM control-protein annotation, profiling panel (AID 1131).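 Note: z-score merges 667 nm fluorescence with per-spot signal-to-noise over triplicate slides.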 Particulars: fibrinogen-A647 binding fluorescence, higher = more signal.
The target of test [5] is Follistatin (Homo sapiens) (UniProt P19883). The test can be described thus: FST protein binding to printed compounds – biochemical, small-molecule microarray, 635/667 nm fluorescence, primary screen (AID 1132). The following applies: 635 nm fluorescence, higher = more signal.
Follistatin (Homo sapiens), sequence (P19883 whole entry, looked up): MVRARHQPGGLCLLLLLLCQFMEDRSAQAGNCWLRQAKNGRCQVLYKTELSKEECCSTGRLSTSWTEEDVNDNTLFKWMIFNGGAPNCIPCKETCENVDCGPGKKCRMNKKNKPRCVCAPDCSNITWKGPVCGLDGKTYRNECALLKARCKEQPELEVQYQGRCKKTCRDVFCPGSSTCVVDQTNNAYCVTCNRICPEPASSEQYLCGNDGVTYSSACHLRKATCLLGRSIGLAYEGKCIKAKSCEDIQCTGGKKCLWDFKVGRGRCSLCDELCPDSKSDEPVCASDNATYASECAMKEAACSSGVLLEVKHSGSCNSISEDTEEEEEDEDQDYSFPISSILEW
The target of test [6] is Fibroblast growth factor 2 (Homo sapiens) (UniProt P09038). Nature of the test: basic fibroblast growth factor binding to printed compounds – biochemical, small-molecule microarray, 635/667 nm fluorescence, primary screen (AID 1133). Particulars: FGF2, fluorescence 635/667, higher = more signal.
Fibroblast growth factor 2 (Homo sapiens), sequence (P09038 whole entry, looked up): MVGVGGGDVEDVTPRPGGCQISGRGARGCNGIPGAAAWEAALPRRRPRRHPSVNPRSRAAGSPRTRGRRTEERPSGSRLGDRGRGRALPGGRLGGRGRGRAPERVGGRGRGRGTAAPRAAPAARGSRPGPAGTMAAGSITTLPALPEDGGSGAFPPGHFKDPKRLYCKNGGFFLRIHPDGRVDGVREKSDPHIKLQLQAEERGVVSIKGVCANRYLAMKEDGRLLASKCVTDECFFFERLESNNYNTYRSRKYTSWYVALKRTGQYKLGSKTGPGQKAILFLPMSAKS
Test [7] is described as follows: JC-1 mitochondrial potential readout, lung cancer cells – cell-based, A549, JC-1 fluorescence, basal, 24 h, 100 nL, profiling panel (AID 1138).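 Note: A549 lung adenocarcinoma cells under basal conditions with no added stimulus; test concentration not given here.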 Particulars: higher = more signal.
The subject of test [8] is Lefty1. The test can be described thus: Lefty1 protein binding to printed compounds – biochemical, small-molecule microarray, 635/667 nm fluorescence, primary screen (AID 1139). Particulars: fluorescence 635/667, higher = more signal.
For test [9], the system named is wheat germ agglutinin (Triticum aestivum), Alexa647-labelled. Nature of the test: Alexa647-WGA lectin binding to printed small molecules – biochemical, small-molecule microarray, 635/667 nm fluorescence, artefact control for SMM control-protein annotation, profiling panel (AID 1140).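 Note: score merges 667 nm feature emission with signal to noise over triplicate slides.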 The following applies: WGA-A647 binding, 635 nm fluorescence, higher = more signal.

Test [10] has as its target Luciferin 4-monooxygenase (Photinus pyralis) (UniProt P08659). The test can be described thus: inhibition of purified Photinus pyralis luciferase – biochemical, luminescence, purified enzyme, 2006 set, primary screen (AID 1141).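 Note: cell-free assay with purified firefly luciferase at 100 ng per well in PBS; test concentration not given here.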 Particulars: purified firefly luciferase, SteadyGlo luminescence, 30 min; higher = more signal, called active from +8 up or from −8 down.
The subject of test [11] is Wnt5a (protein binding on small-molecule microarray). Nature of the test: small molecules binding Wnt5a protein – biophysical, small-molecule microarray, 635/667 nm fluorescence, primary screen (AID 1142).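 Note: fluorescence read at 667 nm with signal to noise per printed feature.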 Particulars: 635 nm fluorescence, higher = more signal.
A short description of test [12]: ATP-based viability of Huh7 replicon cells – cell-based, CellTiter-Glo luminescence, basal, 48 h, cytotoxicity control for HCV replication inhibitor project, primary screen (AID 1143).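 Note: Huh7 hepatoma cells carrying a hepatitis C replication reporter with no stimulus; test concentration not given here.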 The following applies: higher = more signal, called active from +8 up or from −8 down. A general note: In antiviral work, replicon cells carry a viral genome segment that copies itself.

Test [13] in a line: Pseudomonas biofilm growth suppression – PAO1 strain, BacTiter-Glo luminescence, LB-PBS, primary screen (AID 1144). The following applies: P. aeruginosa PAO1 biofilm, 12 h, higher = more signal.
Test [14] in a line: basal CRE-LacZ reporter activity in PC12 – cell-based, unstimulated, primary screen (AID 1145). Particulars: no forskolin, luminescence, 4.5 h, higher = more signal, called active from +8 up or from −8 down.
Test [15] in a line: forskolin-driven CRE-LacZ activity in PC12 – cell-based, CRE-LacZ reporter, forskolin-stimulated, primary screen (AID 1146).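 Note: PC12 cells with 6xCRE LacZ reporter stimulated by forskolin 10 µM; beta-galactosidase reporter signal reflecting CREB driven transcription.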 Particulars: luminescence, 4.5 h, higher = more signal, called active from +8 up or from −8 down.
For test [16], the target named is Streptavidin (Streptomyces avidinii) (UniProt P22629). Nature of the test: compounds binding control protein streptavidin – biophysical, small-molecule microarray, 635/667 nm fluorescence, artefact control for SMM compound annotation, primary screen (AID 1147).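 Note: signal reflects streptavidin binding to arrayed compounds as a control protein.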 Particulars: higher = more signal.
Streptavidin (Streptomyces avidinii), sequence (P22629 whole entry, looked up): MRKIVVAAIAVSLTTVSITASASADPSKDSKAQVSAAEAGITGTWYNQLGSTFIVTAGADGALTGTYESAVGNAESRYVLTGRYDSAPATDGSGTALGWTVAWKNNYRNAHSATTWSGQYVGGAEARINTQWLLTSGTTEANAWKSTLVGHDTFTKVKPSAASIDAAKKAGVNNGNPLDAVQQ
The nature of test [17]: probe aInhba binding on compound microarray – biochemical, small-molecule microarray, 635/667 nm fluorescence, primary screen (AID 1148).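 Note: score merges 667nm spot fluorescence with signal-to-noise for antibody binding to printed compounds.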 The following applies: higher = more signal.
In test [18] the target is Torsin-1A (Homo sapiens) (UniProt O14656). Nature of the test: TOR1A wild-type binding on microarray – cell lysate, small-molecule microarray, lysate, 635/667 nm, primary screen (AID 1149). Particulars: COS7 hTOR1A-WT lysate, 635 nm fluorescence, higher = more signal.
Torsin-1A (Homo sapiens), sequence (O14656 whole entry, looked up): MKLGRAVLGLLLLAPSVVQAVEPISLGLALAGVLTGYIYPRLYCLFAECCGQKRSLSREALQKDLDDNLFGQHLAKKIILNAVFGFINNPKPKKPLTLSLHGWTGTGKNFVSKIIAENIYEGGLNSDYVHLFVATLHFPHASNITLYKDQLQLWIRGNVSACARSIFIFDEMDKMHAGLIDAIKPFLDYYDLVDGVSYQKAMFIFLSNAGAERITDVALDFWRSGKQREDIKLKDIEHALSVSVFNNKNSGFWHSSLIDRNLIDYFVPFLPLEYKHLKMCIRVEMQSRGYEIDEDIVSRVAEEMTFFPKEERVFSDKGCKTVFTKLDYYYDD
Test [19] has the same target. The test can be described thus: torsin A mutant lysate binding on microarrays – cell lysate, small-molecule microarray, COS7 lysate, 635/667 nm fluorescence, primary screen (AID 1150).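 Note: score pools 667 nm emission and signal to noise measuring lysate protein binding.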 Particulars: COS7 hTOR1A mutant lysate, 635 nm fluorescence, higher = more signal.
Test [20] has as its system Sonic hedgehog protein (Shh). Nature of the test: Sonic hedgehog microarray binding compounds – biochemical, small-molecule microarray, 635/667 nm fluorescence, primary screen (AID 1151).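 Note: Shh protein binding to compounds spotted on small-molecule microarray slides; score combines spot fluorescence intensity with signal-to-noise across triplicate slides.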 The following applies: 635 nm fluorescence, higher = more signal.

Active and inactive are the calls of the source. Unless noted, the rule behind the calls is not given here.

Luciferin 4-monooxygenase (Photinus pyralis), sequence (P08659 whole entry, looked up): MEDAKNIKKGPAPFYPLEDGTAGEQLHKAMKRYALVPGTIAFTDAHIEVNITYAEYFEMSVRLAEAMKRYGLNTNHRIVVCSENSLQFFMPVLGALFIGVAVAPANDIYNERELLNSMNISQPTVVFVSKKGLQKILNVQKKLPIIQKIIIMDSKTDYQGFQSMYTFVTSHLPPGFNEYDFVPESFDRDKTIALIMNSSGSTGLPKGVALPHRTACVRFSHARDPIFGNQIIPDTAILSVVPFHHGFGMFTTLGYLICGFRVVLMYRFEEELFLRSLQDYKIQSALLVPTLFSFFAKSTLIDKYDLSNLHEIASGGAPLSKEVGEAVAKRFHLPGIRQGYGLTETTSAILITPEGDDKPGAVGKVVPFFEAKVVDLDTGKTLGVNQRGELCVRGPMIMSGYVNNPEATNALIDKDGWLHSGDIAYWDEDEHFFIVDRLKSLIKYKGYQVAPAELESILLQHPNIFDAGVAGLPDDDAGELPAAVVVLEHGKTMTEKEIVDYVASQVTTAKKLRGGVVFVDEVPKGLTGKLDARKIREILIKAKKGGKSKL

On to `CC[C@H]1C2=C3C(CC[C@H]4C(OCc5ccc(F)cc5C(F)(F)F)OC[C@](C)([C@@H]34)N(C(=O)OC(C)(C)C)C2)C(COC)C1COC` (stereo not given in full), for which the composite z-score was -0.0372 in test [1]; 0.0144 in [2]; -0.093 in [3]; -0.0416 in test [4]; -0.0566 in [5]; -0.758 in test [6]. The composite z-score in test [8] is -0.477; in [9], 0.225; in test [11] it was -0.173; in [16] it was -0.214; in [17], 0.029; in test [18], -0.0927. The composite z-score in [19] is -0.0476; in test [20], -1.3. For the same molecule, the z-score in test [7] was 0.767; in test [10] it was 0.303 (inactive); in [12], 0.0724 (inactive); in test [13], 1.02 (inactive); in [14] it was -0.379 (inactive); in test [15] it was 1.01 (inactive).
Consider `COc1ccc(CCNC(=O)[C@@H]2c3ccccc3C(=O)N(Cc3cc(C(F)(F)F)cc(C(F)(F)F)c3)[C@H]2c2ccc(CO)cc2)cc1`, for which the composite z-score in [1] is 2.15; in [2] it was 0.102; in [3], -0.152; in test [4], 0.629; in test [5] it was 0.255; in test [6] it was -0.258. In addition, the composite z-score was -0.297 in test [8]; 0.985 in test [9]; 0.822 in test [11]; 0.915 in test [16]; -0.016 in test [17]; -0.498 in test [18]. Further, the figures for the composite z-score in [19] and in [20] were -0.181 and 0.355, respectively. For the same molecule, the z-score is 1.95 in [7]; -1.16 (inactive) in [10]; -1.41 (inactive) in test [12]; 0.703 (inactive) in test [13]; 0.441 (inactive) in test [14]; 0.632 (inactive) in [15].
In the case of `C=CCNC(=O)[C@H]1[C@@H]2C(=O)O[C@@H](c3ccccc3)[C@@H](c3ccccc3)N2[C@@H](c2ccc(O)cc2)[C@]12C(=O)N(C(=O)OCCOC)c1ccccc12`, the composite z-score in test [1] was found to be 3.08; in test [2], 1.24; in test [3], 0.484; in [4], 0.886; in test [5] it was 0.852; in [6], 0.198. The composite z-score is 0.31 in test [8]; 0.708 in test [9]; 0.381 in test [11]; -0.0654 in test [16]; 0.122 in test [17]; 0.265 in test [18]. Also, the composite z-score stood at 1.02 in test [19] and 1.11 in test [20]. In addition, the z-score is -0.8 in test [7]; -0.109 (inactive) in test [10]; -2.03 (inactive) in test [12]; 0.309 (inactive) in test [13]; 0.128 (inactive) in [14]; 5.62 (inactive) in [15].
Take `COc1ccc(NC(=O)O[C@H]2[C@H](OC(=O)Nc3ccccc3)[C@@H](OC(=O)Nc3ccccc3)[C@@H](OC)O[C@@H]2CO)cc1`: the composite z-score in test [1] came out at 1.77; in test [2] it was 1.21; in test [3], 0.634; in test [4], 0.825; in test [5] it was 1.34; in [6] it was 1.72. The composite z-score in [8] is 0.512; in test [9] it was 0.626; in test [11], 1.48; in test [16], 0.0017; in test [17], 0.0342; in test [18] it was 0.66. Further, the composite z-score was found to be 1.26 in [19] and 1.17 in test [20]. Moreover, the z-score in test [7] was -0.506; in test [10] it was 0.0551 (inactive); in [12], -4.91 (inactive); in test [13] it was -1.81 (inactive); in [14] it was 0.895 (inactive); in [15], -1.52 (inactive).
`O=C1c2ccccc2[C@](Cc2ccccc2I)(C(=O)NCC(F)(F)F)[C@H](c2ccc(CO)cc2)N1C1CCCCC1`: the composite z-score was 1.64 in [1]; 1.21 in test [2]; -0.003 in test [3]; 0.964 in test [4]; 0.846 in test [5]; 0.18 in test [6]. Also, the composite z-score in test [8] came to 0.289; in test [9], 0.856; in [11] it was 0.2; in test [16], 1.1; in test [17] it was 0.029; in test [18] it was 0.365. Also, the composite z-score was found to be 0.936 in [19] and 0.176 in [20]. Also, the z-score in test [7] is 2.17; in [10], -1.61 (inactive); in [12], -0.772 (inactive); in test [13], 1.01 (inactive); in test [14] it was 0.324 (inactive); in test [15], 2.63 (inactive).
